The nature of assay [1]: NCI Yeast Anticancer Drug Screen. Data for the rad50 strain (AID 155).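 Further: 0% = growth of vehicle-only cultures of the same strain.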 The note with it: S. cerevisiae rad50 strain growth inhibition, active compounds read high. Put shortly: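 Yeast carrying a defined DNA repair defect were exposed to test compounds, and growth was compared with vehicle-treated controls to give percent inhibition.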
Assay [2] in a line: NCI Yeast Anticancer Drug Screen. Data for the mec2-1 strain (AID 157). The note with it: S. cerevisiae mec2-1 strain, active compounds read high. The procedure, abridged: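 Using mec2-1 yeast: add compound, measure growth, express inhibition versus vehicle-treated cultures.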
The nature of assay [3]: NCI Yeast Anticancer Drug Screen. Data for the sgs1 mgt1 strain (AID 161).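 Further: 0% = growth of cultures given vehicle only.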 The note with it: S. cerevisiae sgs1 mgt1 strain, active compounds read high. Put shortly: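 Growth of a repair-deficient yeast mutant was monitored after compound treatment and expressed as inhibition relative to vehicle-treated cultures.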
A short description of assay [4]: NCI Yeast Anticancer Drug Screen. Data for the cln2 rad14 strain (AID 165).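 Further: 0% = growth equal to vehicle treated cultures.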 The note with it: S. cerevisiae cln2 rad14 strain, active compounds read high. The procedure, abridged:
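Yeast strain cln2 rad14, bearing defects in cell cycle control and DNA repair, serves as the test system; values reflect growth inhibition compared with vehicle.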

A short description of assay [5]: NCI Yeast Anticancer Drug Screen. Data for the bub3 strain (AID 167). The note with it: S. cerevisiae bub3 mutant strain, active compounds read high. The procedure, abridged: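 Compounds were applied to a genetically altered yeast strain carrying a cell-cycle control defect. Growth inhibition was scored against vehicle-treated controls.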
The nature of assay [6]: NCI Yeast Anticancer Drug Screen. Data for the mlh1 rad18 strain (AID 175). The note with it: S. cerevisiae mlh1 rad18 strain growth inhibition, active compounds read high. Put shortly:
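Steps: expose repair-defective yeast to compound; measure growth; express inhibition against vehicle-treated controls.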

The mark [7] stands for this setting: at 5.0 µM (retest, dose inferred, filed as 0.5).
[8] abbreviates: at 50.0 µM (retest, dose inferred, filed as 5.0).

This is an account of results in PubChem BioAssay (NCI).

Compounds without any hit were thinned out: in the full panel of roughly 79,000, 15% have a hit. Unmarked numbers belong to inactive results. The source made the active and inactive calls. No stated cut-off is given here; in the data, active means growth inhibition above about 70%; inactive means the rest.

Turning to `C/C(=N\O)c1ccc2c3c(ccc([N+](=O)[O-])c13)CC2`, the growth inhibition is -2% in assay [1] (setting [7]); 9% in assay [1] (setting [8]); 13.2% in assay [1] (at 50.0 µM); -9% in assay [2] (setting [7]); 7% in assay [2] (setting [8]); 29.2% in assay [2] (at 50.0 µM). The growth inhibition in assay [3] (setting [7]) is -9%; in assay [3] (setting [8]), -2%; in assay [3] (at 50.0 µM) it was -6.4%; in assay [4] (setting [7]), 0%; in assay [4] (setting [8]), -5%; in assay [4] (at 50.0 µM), 34.9%. Moreover, the growth inhibition in assay [5] (setting [7]) was 0%; in assay [5] (setting [8]), 7%; in assay [5] (at 50.0 µM) it was 85.2% (active); in assay [6] (setting [7]), 8%; in assay [6] (setting [8]), 30%; in assay [6] (at 50.0 µM), 88.5% (active).
Turning to `CN(Cc1ccccc1)C(c1ccccc1)C(O)C(O)(c1ccccc1)c1ccccc1` (stereo not given), the growth inhibition in assay [1] (setting [7]) is -10%; in assay [1] (setting [8]), 40%; in assay [1] (at 50.0 µM), 85.2% (active); in assay [2] (setting [7]) it was 10%; in assay [2] (setting [8]) it was 78% (active); in assay [2] (at 50.0 µM) it was 58.2%. The growth inhibition in assay [3] (setting [7]) is -3%; in assay [3] (setting [8]) it was 70% (active); in assay [3] (at 50.0 µM), 87.3% (active); in assay [4] (setting [7]), -26%; in assay [4] (setting [8]), 16%; in assay [4] (at 50.0 µM), 19.7%. In addition, the growth inhibition is -9% in assay [5] (setting [7]); 58% in assay [5] (setting [8]); 30.4% in assay [5] (at 50.0 µM); 18% in assay [6] (setting [7]); 81% (active) in assay [6] (setting [8]); 72.5% (active) in assay [6] (at 50.0 µM).
Turning to `O=C(CC(=O)c1ccncc1)c1ccccc1`, the growth inhibition in assay [1] (setting [7]) is 7%; in assay [1] (setting [8]) it was 96% (active); in assay [1] (at 50.0 µM) it was 97.2% (active); in assay [2] (setting [7]), 7%; in assay [2] (setting [8]), 90% (active); in assay [2] (at 50.0 µM), 94.7% (active). Besides, the growth inhibition in assay [3] (setting [7]) is 1%; in assay [3] (setting [8]), 93% (active); in assay [3] (at 50.0 µM) it was 97% (active); in assay [4] (setting [7]), -16%; in assay [4] (setting [8]), 96% (active); in assay [4] (at 50.0 µM), 93.8% (active). The growth inhibition in assay [5] (setting [7]) was -1%; in assay [5] (setting [8]), 98% (active); in assay [5] (at 50.0 µM), 97.6% (active); in assay [6] (setting [7]), 0%; in assay [6] (setting [8]), 99% (active); in assay [6] (at 50.0 µM) it was 98% (active).
Consider `COC(=O)C(=O)C(C(=O)c1ccc(F)cc1)c1nc2n(c1O)C(=N)N=N2` (stereo not given), for which the growth inhibition in assay [1] (setting [7]) was 1%; in assay [1] (setting [8]), 52%; in assay [1] (at 50.0 µM), 39.6%; in assay [2] (setting [7]), -17%; in assay [2] (setting [8]), 46%; in assay [2] (at 50.0 µM), 77.6% (active). The growth inhibition in assay [3] (setting [7]) is 19%; in assay [3] (setting [8]) it was 76% (active); in assay [3] (at 50.0 µM), 23.9%; in assay [4] (setting [7]), 14%; in assay [4] (setting [8]) it was 57%; in assay [4] (at 50.0 µM), 59.9%. Further, the growth inhibition is 14% in assay [5] (setting [7]); 67% in assay [5] (setting [8]); 35.2% in assay [5] (at 50.0 µM); 24% in assay [6] (setting [7]); 79% (active) in assay [6] (setting [8]); 34.8% in assay [6] (at 50.0 µM).
In the case of `O=c1[nH]n(CCc2ccccn2)c(=O)c(Cl)c1Cl`, the growth inhibition in assay [1] (setting [7]) is -5%; in assay [1] (setting [8]) it was -5%; in assay [1] (at 50.0 µM), 9.25%; in assay [2] (setting [7]) it was -9%; in assay [2] (setting [8]), -1%; in assay [2] (at 50.0 µM) it was 1.95%. Also, the growth inhibition in assay [3] (setting [7]) is -3%; in assay [3] (setting [8]) it was -26%; in assay [3] (at 50.0 µM), 12.4%; in assay [4] (setting [7]), 2%; in assay [4] (setting [8]), 6%; in assay [4] (at 50.0 µM), -6.2%. Also, the growth inhibition in assay [5] (setting [7]) is 2%; in assay [5] (setting [8]) it was 7%; in assay [5] (at 50.0 µM) it was -11.2%; in assay [6] (setting [7]) it was -17%; in assay [6] (setting [8]), 13%; in assay [6] (at 50.0 µM), -17.2%.
With `O=S1(=O)C=C(c2ccccc2)S(=O)(=O)C=C1c1ccccc1`, the growth inhibition in assay [1] (setting [7]) was -1%; in assay [1] (setting [8]), 85% (active); in assay [1] (at 50.0 µM), 89% (active); in assay [2] (setting [7]), 3%; in assay [2] (setting [8]), 76% (active); in assay [2] (at 50.0 µM), 89.7% (active). The growth inhibition in assay [3] (setting [7]) is 0%; in assay [3] (setting [8]) it was 63%; in assay [3] (at 50.0 µM) it was 95.2% (active); in assay [4] (setting [7]), 0%; in assay [4] (setting [8]), 94% (active); in assay [4] (at 50.0 µM) it was 57.9%. Also, the growth inhibition in assay [5] (setting [7]) was -5%; in assay [5] (setting [8]), 81% (active); in assay [5] (at 50.0 µM), 91.8% (active); in assay [6] (setting [7]), 0%; in assay [6] (setting [8]), 85% (active); in assay [6] (at 50.0 µM), 91.2% (active).
Regarding `COC(=O)CC1C(=O)OCc2c1cc1n(c2=O)Cc2c-1nc1ccccc1c2OC` (stereo not given), the growth inhibition in assay [1] (setting [7]) is 15%; in assay [1] (setting [8]) it was 77% (active); in assay [1] (at 50.0 µM) it was 94.4% (active); in assay [2] (setting [7]), 4%; in assay [2] (setting [8]) it was 15%; in assay [2] (at 50.0 µM), 9.05%. Further, the growth inhibition in assay [3] (setting [7]) was -4%; in assay [3] (setting [8]), -1%; in assay [3] (at 50.0 µM), 10%; in assay [4] (setting [7]), -12%; in assay [4] (setting [8]) it was -7%; in assay [4] (at 50.0 µM), 20.4%. For the same compound, the growth inhibition in assay [5] (setting [7]) is -2%; in assay [5] (setting [8]) it was 11%; in assay [5] (at 50.0 µM), 12.7%; in assay [6] (setting [7]), 7%; in assay [6] (setting [8]), 1%; in assay [6] (at 50.0 µM) it was 51.2%.
`O=C1c2ccccc2C(=O)N1C(=NCc1ccccc1)c1ccccc1`: the growth inhibition in assay [1] (setting [7]) is 7%; in assay [1] (setting [8]) it was 70% (active); in assay [1] (at 50.0 µM) it was 64.2%; in assay [2] (setting [7]), 2%; in assay [2] (setting [8]), 68%; in assay [2] (at 50.0 µM) it was 63.4%. Also, the growth inhibition in assay [3] (setting [7]) is 4%; in assay [3] (setting [8]) it was 42%; in assay [3] (at 50.0 µM) it was 64%; in assay [4] (setting [7]), 3%; in assay [4] (setting [8]), 64%; in assay [4] (at 50.0 µM), 5.55%. For the same compound, the growth inhibition in assay [5] (setting [7]) is -3%; in assay [5] (setting [8]), 66%; in assay [5] (at 50.0 µM), 55.2%; in assay [6] (setting [7]), 4%; in assay [6] (setting [8]) it was 78% (active); in assay [6] (at 50.0 µM), 83.2% (active).
In the case of `COC(=O)c1cccc2c3ccccc3c3ccccc3c12`, the growth inhibition is 6% in assay [1] (setting [7]); 98% (active) in assay [1] (setting [8]); 97.1% (active) in assay [1] (at 50.0 µM); 15% in assay [2] (setting [7]); 98% (active) in assay [2] (setting [8]); 99.5% (active) in assay [2] (at 50.0 µM). Besides, the growth inhibition in assay [3] (setting [7]) is 8%; in assay [3] (setting [8]) it was 99% (active); in assay [3] (at 50.0 µM), 99.2% (active); in assay [4] (setting [7]), 6%; in assay [4] (setting [8]) it was 97% (active); in assay [4] (at 50.0 µM), 99.5% (active). Moreover, the growth inhibition was 12% in assay [5] (setting [7]); 97% (active) in assay [5] (setting [8]); 97.8% (active) in assay [5] (at 50.0 µM); 9% in assay [6] (setting [7]); 99% (active) in assay [6] (setting [8]); 99.2% (active) in assay [6] (at 50.0 µM).
As for `Cc1cc(C)c(S(=O)(=O)c2c(C)cc(C)cc2C)c(C)c1`, the growth inhibition in assay [1] (setting [7]) was -3%; in assay [1] (setting [8]), -7%; in assay [1] (at 50.0 µM), 39%; in assay [2] (setting [7]), -4%; in assay [2] (setting [8]), -9%; in assay [2] (at 50.0 µM), 12.5%. Further, the growth inhibition in assay [3] (setting [7]) was -4%; in assay [3] (setting [8]), -4%; in assay [3] (at 50.0 µM), 6.2%; in assay [4] (setting [7]) it was -5%; in assay [4] (setting [8]), -22%; in assay [4] (at 50.0 µM), 41.7%. The growth inhibition in assay [5] (setting [7]) is -3%; in assay [5] (setting [8]) it was -6%; in assay [5] (at 50.0 µM), 0.65%; in assay [6] (setting [7]) it was -6%; in assay [6] (setting [8]), -12%; in assay [6] (at 50.0 µM), 1.15%.
